Results on 87 molecules are retold here after PubChem BioAssay AID1347043 (National Center for Advancing Translational Sciences (NCATS), 2019).

Molecules are shown by their SMILES. The campaign covered roughly 76,000 compounds. About 1,900 (2.5%) were called active. About 5% were inconclusive and are not listed. Calls follow the shape of the dose curve; as a rule, active = well fitted inhibition curve with a large enough effect; inconclusive = small, poorly fitted or top-dose-only effect; inactive = flat fitted curve, though single readings scatter. The list comes from a sample in which actives are over-represented; it also holds similar structures and randomly drawn compounds.
% is scaled to controls: 0 for no effect and ±100 for the full control effect; potency is read from the fitted curve at half-maximal effect.

Luciferin 4-monooxygenase (Photinus pyralis), sequence (P08659 whole entry, looked up): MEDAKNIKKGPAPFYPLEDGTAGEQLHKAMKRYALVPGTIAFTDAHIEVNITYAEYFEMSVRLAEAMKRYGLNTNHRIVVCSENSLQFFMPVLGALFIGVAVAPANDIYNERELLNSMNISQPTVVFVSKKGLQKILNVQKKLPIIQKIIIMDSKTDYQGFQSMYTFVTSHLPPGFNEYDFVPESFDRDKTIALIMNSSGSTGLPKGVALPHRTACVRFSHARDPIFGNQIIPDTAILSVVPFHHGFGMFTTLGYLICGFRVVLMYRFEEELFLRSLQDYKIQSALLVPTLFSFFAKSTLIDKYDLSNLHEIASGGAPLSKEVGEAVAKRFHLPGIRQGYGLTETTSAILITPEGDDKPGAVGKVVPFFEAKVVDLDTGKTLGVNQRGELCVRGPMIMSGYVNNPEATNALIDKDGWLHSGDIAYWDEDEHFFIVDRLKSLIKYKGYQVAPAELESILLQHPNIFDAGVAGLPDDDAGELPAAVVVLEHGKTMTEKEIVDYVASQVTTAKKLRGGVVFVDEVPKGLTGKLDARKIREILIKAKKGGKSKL

The assay has as its target Luciferin 4-monooxygenase (Photinus pyralis) (UniProt P08659). As to the kind of experiment: Firefly luciferase inhibition profiling of diverse chemical library using quantitative high-throughput screening. Also: nearly all actives have a fitted effect of over 65% in size. To be noted: purified P. pyralis luciferase, luminescence, biochemical; series mostly up to 115 µM; activity change, negative = inhibition: at the top concentration. The procedure, abridged: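 Purified P. pyralis luciferase (10nM final) in 50mM Tris acetate pH 7.5, 10mM Mg acetate, 0.01% Tween-20, 0.05% BSA with 10uM D-luciferin and 10uM ATP. Compounds titrated qHTS. Luminescence imaged on CCD.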
On to `CN(CCc1cn[nH]c1)c1ccc(-c2nc(-c3ccccc3F)no2)cn1`, for which the Potency was 0.631 µM (active). In the case of `O=C(CC1CCCC1)N1CCOc2ccc(CN3CCc4ccccc4C3)cc2C1`, the “activity change, negative = inhibition” value was -1.27% (inactive). The same measure, in the same setting: the value for `O=C(NC1CCN(c2cc(-c3ccc(F)cc3)[nH]n2)C1)c1ccc2c(c1)OCO2` (configuration not stated) was 5.21% (inactive). Same read-out and setting: then `CNC(=O)[C@@H]1CN(C(=O)c2n[nH]c3ccccc23)C[C@H]1c1n[nH]c(C)n1`, with -7.09% (inactive); and `Fc1ccc(CNC[C@H]2Cn3c(-c4ccc5c(c4)OCCO5)cnc3CO2)cc1`, with -14.7% [at 172 µM] (inactive). Same read-out and setting: then `CC(C)NC(=O)N1Cc2[nH]cnc2C[C@H]1c1nc(-c2ccc(Cl)cc2)no1`, with -14.5% [at 172 µM] (inactive); and `COc1ccc(CN2C[C@H]3CN(Cc4ccc(NC(C)=O)cc4)CCN3C2=O)cc1`, with 1.05% [at 172 µM] (inactive). On to `CC(=O)N1CCC(Cc2ccc(C(=O)NC3CC3)cc2)CC1`, for which the “activity change, negative = inhibition” value was 4.35% (inactive). Regarding `C[C@H]1CN(C(=O)Nc2cc(F)cc(F)c2)C[C@@H]1c1nc(-c2ccncc2)no1`, the “activity change, negative = inhibition” value is -17.8% (inactive). Same read-out and setting: the value for `Cc1ccc(C(=O)N2CC(N(Cc3cccnc3)CC(C)C)C2)s1` was -2.49% (inactive). On to `Clc1ccc2oc([C@H]3CCN(Cc4ccccc4)C3)nc2c1`, for which the Potency was 20 µM (active). Regarding `Cc1ccc(C(=O)Nc2ccc(C(O)[C@H]3COCC(=O)N3Cc3ccccc3F)cc2)cc1` (some centres not stated), the Potency was 28.2 µM (active). Still for that read-out and setting: then `Cc1ccc(C(=O)N2CCC(CCC(=O)N3CCc4ccccc4C3)CC2)cc1`, with 22.4 µM (active). Regarding `CCC(CC)C(=O)N1CCC(N2CCCC(C(=O)NCc3ccccc3)C2)CC1` (configuration not stated), the “activity change, negative = inhibition” value was 5.16% (inactive).

Consider `O=C(Cn1cccc1-c1nc(-c2ccc(F)cc2)no1)Nc1cc(F)cc(F)c1`, for which the “activity change, negative = inhibition” value is 11.3% (inactive). The same measure, in the same setting: then `O=C([C@H]1C[C@H](Oc2cccnc2)CN1C(=O)CCCc1ccccc1)N1CCOCC1`, with 4.94% (inactive); and `Cc1cccc(CN2C[C@@H]3C(=O)N(Cc4ccc5c(c4)OCO5)C(=O)[C@@H]3C2)c1`, with 6.64% (inactive). `COc1ccc(C2Cn3nnc(C(=O)N4CCN(C(=O)c5cccc(Cl)c5)CC4)c3CO2)cc1` (configuration not stated): the “activity change, negative = inhibition” value was -2.01% (inactive).

Turning to `CCC(CC)N1CCN(C(=O)c2ccc3c(c2)N(S(C)(=O)=O)CC3)CC1`, the Potency was 35.5 µM (active).

With `CSc1ccc(CNC(=O)c2cc3c(N4CCCC4)nc(C)cn3n2)cc1`, the “activity change, negative = inhibition” value was -11.2% (inactive).

Turning to `Oc1ccc(-c2ccc(-c3nc(CCc4ccccc4)no3)cn2)cc1`, the “activity change, negative = inhibition” value was -3.85% (inactive). For the molecule `CCCCNC(=O)C1CCN(C(=O)c2nnn3c2COC(c2ccc(C)cc2)C3)CC1` (configuration not stated), the Potency was 28.2 µM (active). Regarding `COc1ccccc1-c1cn(C)c(=O)n2cc(COc3ccc(C(=O)O)cc3)nc12`, the “activity change, negative = inhibition” value was 1.32% [at 172 µM] (inactive). Take `O=C(Nc1ccccc1)c1nc2c(o1)CCN(Cc1cccc(Cl)c1)CC2`: the Potency was 1.58 µM (active). The same measure, in the same setting: the value for `Cc1ccc2cc(CN3CCN(CC(N)=O)CC3)c(-c3cccs3)nc2c1` was 12.6 µM (active).

As for `CC(C)CNC(=O)N1CCCC(c2noc(COc3ccccc3F)n2)C1` (configuration not stated), the “activity change, negative = inhibition” value was -20.3% (inactive).

For the molecule `CCN1CCN(c2ccc(C(=O)NCCCn3ccnc3C(C)C)cn2)CC1`, the “activity change, negative = inhibition” value is 0.497% (inactive).

On to `CC(NC(=O)Cc1cccc(F)c1)C(=O)N1CCN(c2ccccn2)CC1` (configuration not stated), for which the “activity change, negative = inhibition” value is -7.86% (inactive).

In the case of `O=[S+]([O-])(Nc1ccccc1)c1ccc2c(c1)OCCN(CC1CC1)C2`, the “activity change, negative = inhibition” value is -6.01% [at 172 µM] (inactive). On the same count and under the same terms, then `Cc1ccc(CN2CC[C@@](C)(O)[C@H](N3CCCC3)C2)s1`, with 15.5% (inactive).

Turning to `COCc1noc(-c2ccc(NCCN3CCNC3=O)nc2)n1`, the “activity change, negative = inhibition” value is 8.32% (inactive). Same read-out and setting: then `O=C(NC1CCN(Cc2ccc(F)c(F)c2)CC1)c1ccc2nccn2c1`, with 10.6% (inactive); and `O=C(c1ccncc1)N1CCC(c2cc(-c3ccc(F)cc3)n[nH]2)CC1`, with -7.89% (inactive); and `CCC1(N2CCN(C(=O)c3ccc(N(C)C)cc3)CC2)CCN(S(C)(=O)=O)C1` (configuration not stated), with -21.9% (inactive). On to `CN(C)C[C@@H]1CN(C)C[C@H]1NC(=O)c1cc2ccccc2[nH]1`, for which the Potency is 39.8 µM (active). As for `O=C(Nc1cccc(Br)c1)C1CC(=O)N(c2n[nH]c3cccc(F)c23)C1` (configuration not stated), the “activity change, negative = inhibition” value is -2.06% (inactive). The same measure, in the same setting: then `COCCCN(CCC(=O)N1CCC(C)CC1)C(=O)c1cc(C)oc1C`, with -5.89% (inactive); and `COc1ccc2[nH]c(C[C@@H]3C[C@@H](C(C)C)[C@H](CNC4CCN(C)CC4)C=C3C)nc2n1`, with -4.88% [at 172 µM] (inactive); and `CC(=O)N1CCC(C(=O)NCC2CCN(c3cc(-c4ccc(C)cc4)[nH]n3)CC2)CC1`, with -16.5% (inactive). In the case of `O=C(c1ccoc1)N1CCN(C(=O)c2nnn3c2COC(c2ccc(Cl)cc2)C3)CC1` (configuration not stated), the “activity change, negative = inhibition” value was -1.41% (inactive). `O=C([C@@H]1C[C@@H](O)[C@H](O)[C@@H]2NC(=S)N(c3ccc(OC(F)(F)F)cc3)[C@@H]21)N1CCCCC1`: the Potency was 14.1 µM (active). With `CCOc1ccccc1-c1noc(-c2nnn3c2COC(c2ccc(Cl)cc2)C3)n1` (configuration not stated), the “activity change, negative = inhibition” value is -3.59% (inactive). On the same count and under the same terms, the value for `CCCCc1nc2cc(C(=O)N3CCCC3c3cc(C(C)C)on3)ccc2o1` (configuration not stated) was 0% (inactive). Turning to `O=C(c1cc(-c2ccccc2)n[nH]1)N1CC2CC(C1)[C@H]1CCCC(=O)N1C2` (some centres not stated), the “activity change, negative = inhibition” value was 0% (inactive). The same measure, in the same setting: the value for `Cc1ccc([S+](=O)([O-])N2CCn3c(nn(-c4ccncc4)c3=O)C2)cc1` was -6.68% (inactive). With `CC[C@H]1CN(C(=O)Nc2ccccc2)CC[C@H]1CC(=O)Nc1ccccc1`, the “activity change, negative = inhibition” value was -7.47% [at 172 µM] (inactive). As for `CC(C)CNc1ccc2nnc(-c3ccccn3)n2n1`, the “activity change, negative = inhibition” value is 13.6% [at 230 µM] (inactive). In the case of `CC(C)CCN1CCC2(CC1)C(=O)NCN2Cc1ccc(Cl)cc1`, the “activity change, negative = inhibition” value is -1.9% (inactive). On the same count and under the same terms, the value for `CC(C)NC(=O)N1CCC[C@@H](O)[C@H](NC(=O)c2ccc(OCC(N)=O)cc2)C1` was 0.824% [at 172 µM] (inactive). As for `Cn1cccc1C(=O)NC1CCN(c2cc(-c3ccccc3)[nH]n2)CC1`, the “activity change, negative = inhibition” value is -5.36% (inactive). On to `COc1ccc(C2Cn3cnc(C(=O)N4CCC(C(=O)NCc5cccc(F)c5)CC4)c3CO2)cc1` (configuration not stated), for which the “activity change, negative = inhibition” value was -5.68% (inactive). Consider `Cc1ccc(C(=O)N[C@H]2CO[C@H]3[C@@H]2OC[C@@H]3n2nnnc2Oc2ccc(-n3ccnc3)cc2)cc1`, for which the “activity change, negative = inhibition” value is 11.5% (inactive).

With `CCCNC(=O)C(NC(=O)c1cccc(OC)c1)C1CCN(C(=O)c2ccccc2F)CC1` (configuration not stated), the “activity change, negative = inhibition” value was -8.93% (inactive). Take `O=[N+]([O-])c1cccc(-c2noc([C@@H]3C[C@@H](O)CN3Cc3cccnc3)n2)c1`: the “activity change, negative = inhibition” value is -6.11% [at 172 µM] (inactive). On to `COc1ccc(C2Cn3cnc(C(=O)N4CCC(C(=O)Nc5cc(C)cc(C)c5)CC4)c3CO2)cc1` (configuration not stated), for which the “activity change, negative = inhibition” value was -24% (inactive). As to `CC#CC(=O)N1CCCC(C(=O)Nc2cccc(-c3cccc(C)c3)c2)C1` (configuration not stated), the Potency is 15.8 µM (active). As to `CCOc1cccc(CNC(=O)c2cc3n(n2)CC(c2ccc(Cl)cc2)OC3)c1` (configuration not stated), the “activity change, negative = inhibition” value is -7.87% (inactive).

As to `CC1(c2noc(C3CCOCC3)n2)CCN(Cc2ccc(OCC(N)=O)cc2)CC1`, the “activity change, negative = inhibition” value was 9.39% (inactive). Turning to `CN1c2cc(C(=O)Nc3ccc(F)cc3)ccc2C(=O)N2CCCCC21` (configuration not stated), the Potency is 25.1 µM (active).

`CC1(NC(=O)C2CC2)CN(c2ccc(OC(F)(F)F)cc2)C1`: the “activity change, negative = inhibition” value was -6.69% [at 172 µM] (inactive). In the case of `Cc1nn(-c2ccc(C(C)(C)C)cc2)c(C)c1[C@@H]1C=C[C@@H](NC(=O)c2ccco2)C1`, the Potency was 14.1 µM (active).

Regarding `CC(C)Oc1ccc(CNC(=O)C2Cn3cccc3C(=O)N2Cc2cccnc2)cc1` (configuration not stated), the “activity change, negative = inhibition” value is -0.877% (inactive). Still for that read-out and setting: then `COc1ccccc1CN1CCN(C(=O)CCC[C@H]2NC[C@@H]3C[C@H]2CN(Cc2ccccc2)C3)CC1`, with -21% (inactive). Regarding `Cc1cccc(C(=O)N2C[C@@H](F)C[C@H]2C(=O)N2CCCCC2)c1`, the “activity change, negative = inhibition” value was 39.2% (inactive). Turning to `CN(Cc1ccccc1)Cc1cc(CC2(NCc3ccc(OC(F)(F)F)cc3)COC2)no1`, the “activity change, negative = inhibition” value is -4.86% (inactive). On the same count and under the same terms, the value for `COc1cccc(CC(=O)NCCc2noc(-c3cccnc3)n2)c1` was -5.71% (inactive). Regarding `CNC(=O)[C@@H]1CN(C(=O)Cc2c[nH]c3ccccc23)C[C@H]1COC`, the “activity change, negative = inhibition” value is -1.71% (inactive). Regarding `COc1cccc(CC(=O)N2CCCn3nc(C)c(-c4ccccc4OCc4ccccc4)c32)c1`, the “activity change, negative = inhibition” value is 0.241% (inactive).

As for `CCOC(=O)C1CCN(C(=O)c2cccc3c2CCN3C(=O)Nc2ccccc2)CC1`, the Potency is 5.62 µM (active). As to `CCCNC(=O)CCC1CCN(C(=O)c2ccc(C)cc2)CC1`, the Potency was 31.6 µM (active). Take `COc1ccc(CC(=O)NC2CCCc3c2[nH]c2ccccc32)cc1` (configuration not stated): the “activity change, negative = inhibition” value was -7.29% (inactive).

With `O=[N+]([O-])c1ccccc1CN1C[C@H](O)C[C@H]1c1nc(-c2ccc(F)cc2)no1`, the Potency was 50.1 µM (active).

For the molecule `O=C(Nc1cccc(F)c1)c1cc2n(n1)CC(c1ccc(Cl)cc1)OC2` (configuration not stated), the “activity change, negative = inhibition” value was -12.7% (inactive). Consider `O=C(NCC1CC1)C1CCN(C(=O)c2ncn3c2COC(c2ccccc2)C3)CC1` (configuration not stated), for which the Potency was 10 µM (active). Still for that read-out and setting: the value for `CC(C)Cn1cncc1CNC(=O)c1ccc2nc(-c3ccc(F)cc3)cn2c1` was 35.5 µM (active). Consider `CN1C(=O)CC(C(=O)O)C12CCN(CCc1ccccn1)CC2` (configuration not stated), for which the “activity change, negative = inhibition” value is -1.6% (inactive). As for `COc1ccc(CN2CCC3(CC2)CC(=O)c2ccc(Cl)cc2O3)cc1`, the “activity change, negative = inhibition” value is -10.1% (inactive). For the molecule `O=C(Nc1ccccc1)N1CCC2(CC1)CC(Cc1ccccc1)=NO2`, the “activity change, negative = inhibition” value was -3.26% (inactive). `O=C(c1ccccc1)N1CCCC(c2noc(COc3ccccc3)n2)C1` (configuration not stated): the “activity change, negative = inhibition” value was -6.88% (inactive). Take `CN1c2cc(C(=O)Nc3ccc(F)c(F)c3)ccc2C(=O)N2CCCCCC21` (configuration not stated): the Potency was 5.62 µM (active). For `COc1cc(F)ccc1-c1ccnc2nc(C(C)C)nn12`, the “activity change, negative = inhibition” value is -0.38% (inactive). On the same count and under the same terms, then `CCN1c2cc(C(=O)NC3CCN(Cc4ccccc4)CC3)ccc2C(=O)N2CCCCC21` (configuration not stated), with 1.15% (inactive). For the molecule `Cc1ncoc1C(=O)N1CCCn2ccnc2C1c1ccccc1` (configuration not stated), the “activity change, negative = inhibition” value was -3.94% (inactive). Same read-out and setting: then `COCCOCC(=O)N1CCCC(c2nc(-c3ccccc3)no2)CCNC(=O)CC1` (configuration not stated), with 3.55% (inactive).

`COc1ccc(C2Cn3cnc(C(=O)N4CCC(C(=O)NC5CCCC5)CC4)c3CO2)cc1` (configuration not stated): the “activity change, negative = inhibition” value is -18.2% (inactive). On to `O=C(c1ccccc1C1CCNC1)N1CCC(Nc2ncccn2)CC1` (configuration not stated), for which the “activity change, negative = inhibition” value was 3.36% (inactive).

`CCCN1C(=O)Cc2cc(C(=O)NC3CC3)ccc21`: the “activity change, negative = inhibition” value was -3.75% (inactive).
